According to ChEMBL document CHEMBL4513216, “Probing the Open Global Health Chemical Diversity Library for Multistage-Active Starting Points for Next-Generation Antimalarials” (ACS Infect Dis, 2020):
The campaign covered roughly 69,000 compounds. About 8,600 (12%) showed an effect of 50% or more. Many of the other results were omitted from the sample, so strong results are more common in it than they were.

system: Plasmodium berghei; test: Screen against P. berghei liver stage (PbLuc), transformed with Luciferase, at 10uM; assay type: functional, HepG2; settings: tested at 10 uM

Compound | INHIBITION [%]
Cc1nccn1CCN(C)C(=O)C1CCN(C(=O)C2CCC2)CC1 | 16.9
CC(Cn1ccnc1)NC(=O)NCCc1ccc(Cl)s1 (centres undefined) | -5.25
Cc1ccc(CCN2CCCC23Cc2ccccc2CNC3=O)cc1 (centres undefined) | 54.9
CC(C)(C)c1cc(C(=O)N2CCOC(c3cnccn3)C2)[nH]n1 (centres undefined) | 12.15
Cc1ncsc1C(=O)NC1CCN(Cc2ccc(C(N)=O)cc2)CC1 | -12.2
Cc1ccc(-n2cc(CN3CCN(C)[C@@H]4CS(=O)(=O)C[C@@H]43)cn2)cc1 | 29.1
Cc1cc(Cc2ccccc2F)cc(C2CCCNC2)n1 (centres undefined) | 36.9
CCSCc1nc(O)c2nnn(C3CCN(Cc4ccoc4)CC3)c2n1 | 18.39
N#Cc1cccc(C(=O)N2CCc3c(COCC4CC4)cncc3C2)c1 | 18.7
CC[C@@H](CO)Nc1nccc(-c2c[nH]c3cc(C(=O)OC)ccc23)n1 | 69.3
CC(=O)N1N=C(c2ccccc2)OC1C(=O)NCC(=O)OC(C)(C)C (centres undefined) | 28.3
CN1CCC/C1=N\S(=O)(=O)c1ccc(NC(=O)CCc2cccs2)cc1 | 27.4
CCOc1ccccc1C(=O)N(C)C(C)c1ccc(S(C)(=O)=O)cc1 (centres undefined) | -162
CN([C@@H]1CC[C@@H](N2CCOCC2)[C@@H]1O)S(=O)(=O)c1ccccc1 | 3
CCc1nc(C)c(C(=O)NCCNc2ncccc2C#N)s1 | 2.3
O=C(C1CCS(=O)(=O)C1)N1CCN(c2cnccn2)CC1 (centres undefined) | 16.7
COC(=O)c1ccc(NC(=O)CCc2ccncc2)c(C)c1 | 50.1
CCc1n[nH]c(C2CN(Cc3nnc(C4CCC4)o3)CCO2)n1 (centres undefined) | 9.14
CCc1ccc(CN2CCN(CCOC)[C@@H]3CS(=O)(=O)C[C@@H]32)cc1 | 39.4
Cc1ccc(CN2CC[C@H]3O[C@@H](C(=O)N4CCCO4)CC[C@H]32)s1 | 66.9
O=C(NCc1ccc2[nH]c(=O)[nH]c2c1)c1ccc(CN2CCCC2)o1 | 56.2
CC(C)(C)C(=O)N1CCC2(COCc3cnc(N4CCOCC4)nc32)C1 (centres undefined) | -18.2
COC(=O)c1ccc(S(=O)(=O)N2CCCn3ncnc32)s1 | 3.84

Compound | INHIBITION [%]
Cc1cc(=O)n(CCNS(=O)(=O)c2ccc(F)c(Cl)c2)cn1 | 29.7
COc1cc(N2CCCC3(CCN(c4cncnc4)C3=O)C2)ncn1 (centres undefined) | 53
CCc1cnc(NCC2OCCc3ccccc32)nc1 (centres undefined) | 44.3
CC(=O)N1CCCC1c1cc(Nc2nnc(C)s2)nc(C)n1 (centres undefined) | 26.8
Cc1[nH]c2ccc(CNC(=O)c3ccc(CN4CCCC4)o3)cc2c1C | 40.3
Cn1cccc1CN1CCC2(CCCN(C(=O)c3cnccn3)C2)C1 (centres undefined) | 2.01
Cn1ncc2c1CCCC2NCc1ccc(Br)s1 (centres undefined) | 35.3
CN(C)S(=O)(=O)N1C[C@@H](Oc2ccccn2)[C@H]2OCCC[C@H]21 | -4.74
c1ccc2c(Cc3nnc([C@H]4CCN(C5CCOCC5)C4)o3)c[nH]c2c1 | 56.1
CN(Cc1ccco1)[C@@H]1CN(Cc2ccncc2)C[C@@H]2CCCO[C@@H]21 | 23.5
c1cnc(N2CCOCC3(CN(Cc4ccsc4)CCO3)C2)nc1 (centres undefined) | -47.5
COc1ccccc1S(=O)(=O)N1CCN(C)[C@@H]2CS(=O)(=O)C[C@@H]21 | 39.6
CCOc1ccc(OCCN2CCC(N3CCNC3=O)CC2)cc1 | 81.8
CC(C)NC(=O)NCc1nnc2n1C(C(=O)N(C)C)CC2 (centres undefined) | 9.32
CCOC(=O)N1CCC(NC(C)c2ccccc2-n2cccn2)CC1 (centres undefined) | 17.5
Cc1csc(C2(NC(=O)CCc3ccncc3)CCCC2)n1 | 20
CC(CN1CCOCC1)NC(=O)NCc1ccoc1 (centres undefined) | -7.36
OCCN1CCN(Cc2coc(-c3ccccc3)n2)CC1 | 59
Cc1cc(Nc2ccc(F)cn2)cc(C2CCN(Cc3ncc[nH]3)C2)n1 (centres undefined) | 42.6
CCCc1nc(Nc2cccc(C(N)=O)c2)c2c(n1)c(C)nn2CC | -28.15
O=C(c1ccc[nH]1)N1CCn2cc(Cn3cccn3)nc2C1 | 74.2
Cc1noc(C)c1CN1CC[C@H]2OCC[C@@H](C(=O)N3CCCO3)[C@@H]2C1 | 34.1
O=C(NCC1CC2(CO1)CN(Cc1cccs1)C2)C1CCC1 (centres undefined) | 27.6

Compound | INHIBITION [%]
CSCc1noc(CNC(=O)[C@H]2CNC[C@@H](C(=O)N3CCCC3)C2)n1 | 38.5
CC(C)(C)c1noc(-c2ccnc(-n3cnc(C(=O)O)c3)c2)n1 | -6.73
COc1cccc(CCC(=O)Nc2c(C)nn(C)c2C)c1OC | 31
CN1C(=O)CCC12CCN(c1ccc(C#N)cn1)CC2 | 38.5
Cn1ccnc1CN1CCC2(COCCN(Cc3ccsc3)C2)C1 (centres undefined) | 25.1
Cc1ncsc1CCN(C)C(=O)CCc1nc2cccnc2n1C | -51
O=C(c1ccsc1)N1C[C@H]2CN(Cc3cccnc3)C(=O)[C@H]2C1 | 4.61
O=C(c1ccsc1)N1C[C@@H]2CCN(c3cccnc3)C[C@@H]2C1 | 77.7
Cc1nc(-c2ccsc2)ccc1C(=O)NCCC1CCCO1 (centres undefined) | 52.7
Cc1occc1C(=O)N1CCCn2cnc(CN3CCCC3=O)c2C1 | 34.2
Cc1cc(C)cc(OCn2ccc(C(=O)O)n2)c1 | 39.1
COC(=O)C(C)(C)NC(=O)C1CC(=O)N(CC2CC2)C1 (centres undefined) | 25.1
O=C(Cc1csc(-c2ccccc2Cl)n1)NCc1cccc(C(=O)O)c1 | 17.1
Cn1cc(CN2CCC3(CC2)CC(c2ccncc2)C(=O)N3)cn1 (centres undefined) | 36.4
COc1cccc(CN(Cc2ncc[nH]2)Cc2ccco2)c1 | 28.3
Cc1cc2ncc(CN(C)C)c(C3CCN(C)CC3)n2n1 | 16.771
CNC(=O)CN(C)C(=O)Cc1csc(C(C)C)n1 | 12.3
CC(=O)Nc1nc(CN(C)CC2CCCN2c2cccnn2)cs1 (centres undefined) | 51.7
CNC(=O)C1(c2cnccn2)CCCN1C(=O)c1ccccc1 (centres undefined) | 35.2
CS(=O)(=O)N1CCC(CNc2cc(Cl)ccc2C#N)CC1 | -13.9
CC(C)c1nn(C)c(Cl)c1CNCc1ccc2c(c1)OCCO2 | 1.5
CC1CCN(CCNC(=O)C(C)n2cncn2)CC1 (centres undefined) | 22.3
CCCN1CCN(Cc2cccc(OC(C)C)c2)[C@H]2CS(=O)(=O)C[C@H]21 | 40.1
